Screening data as filed in PubChem BioAssay.
An excerpt weighted towards active compounds, which were near 7.3% of everything screened.
FLuc modulator: counter-screen for miR-21 project: firefly luciferase inhibitors or activators; P08659; purified FLuc, Km substrates, luminescence inhibition; Potency, µM (highest dose often 57.5 µM), without a hit: at the top dose activity change, negative = inhibition, usual class: inhibitors; 360,000 compounds, 6.9% hits;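 note: plate controls were vehicle for no effect and reference inhibitor for full effect; nearly all actives have a fitted effect of over 55% in size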
Target sequence (P08659 whole entry, looked up): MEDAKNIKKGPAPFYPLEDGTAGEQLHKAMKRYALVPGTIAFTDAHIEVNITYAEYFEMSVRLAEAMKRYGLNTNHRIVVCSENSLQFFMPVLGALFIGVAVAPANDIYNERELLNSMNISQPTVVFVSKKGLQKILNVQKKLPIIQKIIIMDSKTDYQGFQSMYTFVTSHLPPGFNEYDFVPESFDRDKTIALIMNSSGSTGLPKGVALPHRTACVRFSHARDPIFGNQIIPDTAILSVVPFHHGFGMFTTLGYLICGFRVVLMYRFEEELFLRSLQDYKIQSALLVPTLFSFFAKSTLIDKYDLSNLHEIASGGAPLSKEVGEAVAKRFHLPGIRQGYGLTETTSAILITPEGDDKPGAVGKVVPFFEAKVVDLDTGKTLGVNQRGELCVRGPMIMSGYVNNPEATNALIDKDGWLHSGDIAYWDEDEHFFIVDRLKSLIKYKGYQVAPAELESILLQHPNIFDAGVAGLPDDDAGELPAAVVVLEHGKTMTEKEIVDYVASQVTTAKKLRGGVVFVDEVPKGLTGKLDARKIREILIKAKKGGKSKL
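Biochemical qHTS of compounds, final roughly 60 µM downward over six points, against 10 nM purified firefly luciferase using Km concentrations of substrates (10 uM D-luciferin, 10 uM ATP) in Tris acetate pH 7.5 buffer; luminescence output.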
NPC1 prom act: NPC1 promoter activation; Huh7 NPC1 promoter luciferase reporter, 24 h; Potency, µM (titrated, usually from 9.22 µM), for the others: at the highest dose activation, actives largely listed as activators; 320,000 compounds, 2.4% hits; AID 485313; note: % of control where 0% means no effect; nearly all actives have a fitted effect of over 60% in size
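Luminescence read-out of NPC1 promoter-driven luciferase in stably transfected Huh7 cells; compounds delivered in DMSO and left 24 h at 37C, 5% CO2, qHTS titration format.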
Rab9 promoter act: activates the Rab9 promoter | AID 485297 | Potency, µM (titrated, usually from 9.22 µM), inactives show at the top dose activation, negative = inhibition, usual class: activators | Huh7 Rab9 promoter-luciferase reporter, luminescence, 24 h | 320,000 compounds, 2.8% hits; note: % of control where 0% means no effect; nearly all actives have a fitted effect of over 60% in size
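Rab9 promoter-driven luciferase in stably transfected Huh7 cells; 1500 cells/well rested 2 h, exposed to compound in DMSO for 24 h at 37 °C, 5% CO2. Luminescence read 10 min after adding luciferase reagent at ambient temperature.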
p53 reactivation: mutant p53 re-activation in reporter cells | H1299 p53-A138V BP100-luciferase reporter, luminescence, 24 h | Potency, µM (series often up to 92.2 µM), for the others: at the top dose activity change, positive = activation, actives largely listed as activators | 320,000 compounds, 0.063% hits | AID 504706; note: % of control where 0% means no effect; nearly all actives have a fitted effect of over 45% in size
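p53-null H1299 cells stably carrying temperature-sensitive p53-A138V and a BP100-luciferase reporter were pinned with compounds (4-point, 1:5 series) and held 24 hrs at 37 deg C. Luminescence was read 10 min after detection reagent.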
ELG1 genotoxic: genotoxicity induction in ELG1-luciferase HEK293T cells; HEK293T ELG1-luciferase reporter, luminescence, 16 h; Potency, µM (highest dose often 46 µM), for inactives: at the top dose activity change, positive = activation, hits mostly activators; 330,000 compounds, 1.3% hits; note: % of control where 0% means no effect; nearly all actives have a fitted effect of over 60% in size
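Quantitative HTS format in 1536-well plates. HEK293T ELG1-luciferase reporter cells receive test compound and are incubated 16 hr at 37 °C, 5% CO2; ONE-Glo added, 30 min room temperature, then luminescence read.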
SMN2 splice up: enhancers of SMN2 splice variant expression. HEK293 SMN2-luciferase splicing reporter, luminescence, 30-36 h. Potency, µM (doses to about 46.1 µM), for inactives: at the top dose activity change, positive = activation, actives largely listed as activators. 210,000 compounds, 2.8% hits. AID 1458; note: % of control where 0% means no effect; nearly all actives have a fitted effect of over 55% in size
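qHTS luciferase splicing reporter: luminescence rises when SMN2 exon 7 is included in transfected HEK293 cells. Compound exposure lasted 30-36 h at 37C, with 4.5 mM final sodium butyrate as control, followed by a ONE-Glo read.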
Starred values were filed as active, the others as inactive; ? = inconclusive; · = not tested or not shown; [ ] = dose if it differs, or a comment. Calls come from the whole dose curve; as a rule, active = well fitted curve in the direction sought with a large enough effect; inconclusive = small, poorly fitted or top-dose-only effect, or another doubt; inactive = no such curve, though single readings can be large; an effect the other way counts as inactive or inconclusive. Potency is the fitted concentration of half-maximal effect.

SMILES	FLuc modulator	NPC1 prom act	Rab9 promoter act	p53 reactivation	ELG1 genotoxic	SMN2 splice up
O=C(O)CSc1nc2ccccc2o1	-13%	1%	12%	1%	6%	-6%
CC1CCc2c(sc(NC(=O)C3=COCCO3)c2C(N)=O)C1 (stereo unspecified)	0.76µM*	2.5µM*	1.6µM*	?	?	·
Cn1ccc2cc(S(=O)(=O)N3CCC(C(=O)NCCc4ccccc4)CC3)ccc21	0%	·	·	·	·	·
CC(=O)c1ccc(NC(=O)c2cc(-c3ccc4c(c3)OCO4)on2)cc1	-2%	·	·	·	·	6%
COc1ccccc1C(=O)C1CCCN(C(=O)Nc2ccccc2F)C1 (stereo unspecified)	?	17%	?	7%	6%	·
CCCCn1c(SCC(=O)Nc2cc(C)on2)nc2cc(S(N)(=O)=O)ccc21	-2%	4%[1.84 µM]	8%	1%	0%	·
CC(Sc1ccccc1)C(=O)NNC(=O)c1csc(N2CCOCC2)n1 (stereo unspecified)	0%	0%	-3%	2%	1%	·
CCC(=O)N(Cc1ccco1)c1nc(-c2ccc(OC)cc2)cs1	-1%	10%	?	12%	0%	-11%
Cc1cc2c(cc3c(SCc4ccc(Cl)cc4)nnc(C)n32)o1	-17%	·	·	·	·	·
CCOC(=O)c1cnn2c(C)cc(-c3ccccc3)nc12	19µM*	?	3.5µM*	20%	9.2µM*	32µM*
Cc1cccc(CCNC(=O)c2cnc3c(C)cccn3c2=O)c1	4.3µM*	·	·	·	·	·
COc1ccccc1CC(=O)Nc1ccc(NC(=O)c2cccs2)cc1	1%	1%	15%	21%	15%	·
Cc1c(C(=O)NC2CC2)oc2ccccc12	?	-4%	-2%	10%	2%	·
Cc1cc(C)nc(S/C=C/C(=O)c2ccc(F)cc2)n1	1.9µM*	-6%	-19%	?	16%	·
N#Cc1cc2c(nc1SCC(=O)O)CCCC2	-1%	1%	-4%	5%	1%	24%
COc1ccc(CNC(=O)CN(c2ccccc2OC)S(=O)(=O)c2ccc(C)cc2)cc1	0%	·	·	·	·	·
C#CCn1c(/C=C/c2ccc(Cl)cc2)nc2ccccc21	0.19µM*	·	·	·	·	2.5µM*
O=C(NCc1cccs1)c1cc(-c2cccc(Cl)c2)on1	-2%	26%	?	?	?	-1%
CSc1nsc(NC(=O)OCc2ccc(Cl)cc2)n1	24µM*	2%	0%	-14%	-2%	·
O=C(COc1ccc(-c2ccccc2)cc1)N1CCCC1	-3%	-1%	2%	-3%	-5%	·
Cc1cc(C)c(C(=O)COC(=O)c2nn(C)c(=O)c3ccccc23)cc1C	11µM*	-3%	-5%	-5%	1%	·
COc1ccc2oc(=O)c(-c3nc(C)cs3)cc2c1	?	?	2.8µM*	?	?	14µM*
CC(=O)NC(=S)Nc1ccc2oc(-c3cc(F)c(F)cc3Cl)nc2c1	-19%	?	0.5µM*	14%	4.6µM*	5µM*
CC(=O)Nc1cccc(C(=O)N/N=C/c2cccnc2)c1	?	2%	11%	22%	9%	4%
Cc1ccc(NC(=O)CO/N=C/c2ccc(N(C)C)cc2)cc1	15µM*	8%	0%	2%	6%	-17%
SMILES	FLuc modulator	NPC1 prom act	Rab9 promoter act	p53 reactivation	ELG1 genotoxic	SMN2 splice up
CCOCCOC(=O)c1ccc2c(c1)N(Cc1ccccc1C#N)C(=O)c1ccccc1S2(=O)=O	5%	·	·	·	·	·
Cc1cccc(NC(=O)c2ccc3[nH]c(C)cc(=O)c3c2)c1	5%	·	·	·	·	·
COc1ccc(-c2noc(CSc3nnc(-c4ccncc4)n3-c3cccc(C)c3)n2)cc1OC	1%	·	·	·	·	5%
O=C1c2ccccc2C(=O)N1/N=C/c1ccc(O)c(O)c1O	17µM*	-6%	-5%	-7%	-7%	·
Cc1ccc(C(=O)Nc2cccc(C(=O)N/N=C/c3ccc(F)cc3)c2)cc1	2.4µM*	2.2µM*	1.4µM*	21%	15%	·
COc1ccc(Nc2nc(-c3sc(N)nc3C)cs2)cc1	13µM*	?	22%	18%	?	18%
CN(C)/C=C1/Sc2ccccc2C1=O	?	11%	-4%	?	-2%	8%
Cc1ccc(CNCC(=O)Nc2ccc(C)cc2Br)cc1	?	-3%	5%	4%	6%	12%
CCc1ccc(NC(=O)C(=S)NC2CCCCC2)cc1	3µM*	0.79µM*	0.63µM*	20%	8.2µM*	·
CCc1nc2oc3cc(OC)ccc3c(=O)c2c(=O)n1-c1ccccc1	-10%	?	?	15%	?	25µM*
C=CCn1c(-c2ccc(Cl)cc2)c[nH]c1=S	?	-4%	-11%	-2%	1%	-21%
O=C1c2ccccc2C(=O)C1(CO)c1ccc(OC(F)F)cc1	0.95µM*	?	0.45µM*	?	?	·
Cn1c(O)c(N=Nc2ccc(F)cc2)c2ccccc21	?	4%	21%	-2%	2%	8%
C/C=C1\C2C=C(C)C[C@@]1(N)c1ccc(=O)[nH]c1C2	·	·	·	·	·	5%
COc1cccc2c(Cl)c(CCCl)c(C)nc12	21µM*	0%	11%	2%	-8%	-3%
O=C(/C=C/c1ccc2c(c1)OCO2)Nc1cccnc1	2.4µM*	2.2µM*	1.3µM*	-2%	3.7µM*	13µM*
OCC1OC(n2cnc3c(=S)nc[nH]c32)C(O)C1O (stereo unspecified)	·	·	·	·	·	-38%
Nc1ccc2oc(=O)c3ccccc3c2c1	-19%	?	?	4%	?	14µM*
Cc1ccc(NC(=O)C2CC3CCC2C3)c(Br)c1 (stereo unspecified)	17µM*	4µM*	?	28%	?	·
CC1CCCN(C(=O)c2ccc(CSc3nc4ccncc4n3Cc3ccccc3)cc2)C1 (stereo unspecified)	?	·	·	·	·	-33%
CCOCCCNC(=O)C(c1ccccc1)N(Cc1cccs1)C(=O)c1ccc(NC(C)=O)cc1 (stereo unspecified)	1%	·	·	·	·	4%
COCCCNC(=O)CCc1c(C)nc2c(c(C)nn2-c2ccc(C)cc2)c1C	0%	1%	1%	-7%	-2%	·
CC(C)CNC(=O)c1cc(-c2ccc(Cl)c(Cl)c2)on1	-11%	?	4.5µM*	8%	12%	19%
